Assay outcomes as filed in PubChem.
Cycloheximide cs: counter-screen hit for Shiga toxin inhibitors, cycloheximide. AID 2314. cell reporter, cycloheximide protein synthesis inhibition counterscreen. actives 12% (n = 300,000). max response, %; in the data active = max response mostly above about 13%, no sharp cut-off; inactive = mostly below about 14%; note: read at 38.3 µM for the half of the compounds with a filed dose
Giardia FBPA inh: inhibitors of Giardia lamblia fructose-1,6-bisphosphate aldolase. A8B2U2. purified Giardia FBPA. Potency, µM (series often up to 59.6 µM), usual class: inhibitors. actives 0.71% (n = 290,000). AID 2451; note: nearly all actives have a fitted effect of over 55% in size
Target sequence (A8B2U2 whole entry, looked up): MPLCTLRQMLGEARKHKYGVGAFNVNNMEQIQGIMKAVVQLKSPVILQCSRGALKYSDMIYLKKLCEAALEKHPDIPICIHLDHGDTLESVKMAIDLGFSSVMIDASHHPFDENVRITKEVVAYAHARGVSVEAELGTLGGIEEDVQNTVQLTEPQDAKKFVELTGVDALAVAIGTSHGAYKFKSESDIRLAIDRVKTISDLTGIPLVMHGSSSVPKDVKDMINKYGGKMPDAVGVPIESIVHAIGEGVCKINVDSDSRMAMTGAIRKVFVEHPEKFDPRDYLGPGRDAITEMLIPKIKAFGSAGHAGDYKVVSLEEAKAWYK
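40 nM FBPA preincubated 10 min at RT with compound (up to 57.5 uM final), then substrate plus GAPDH/TPI/NAD/arsenate coupling and diaphorase/resazurin added. Fluorescence read after 20 min at RT, 525/598 nm.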
Pf growth 48h: inhibits P. falciparum growth in the first generation, 48 h | P. falciparum luciferase growth in erythrocytes, 48 h | Potency, µM (highest dose often 28.7 µM), hits mostly inhibitors | actives 5.9% (n = 310,000)
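Luciferase-expressing parasites in RBCs, 2% Hct / 0.1% parasitemia final; RPMI 1640 + 0.5% Albumax; 37 C, 5% CO2, one generation; luminescence read-out, lower signal = inhibition.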
Pf growth 96h: inhibits malaria parasite growth, 96 h. P. falciparum luciferase reporter growth, 96 h. Potency, µM (highest dose often 28.7 µM), actives largely listed as inhibitors. actives 6.9% (n = 320,000). AID 504834
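Compounds incubated with erythrocytes infected by luciferase-expressing P. falciparum (2% hematocrit, 0.05% parasitemia final) for 96 hours, 37 C in 5% CO2. Growth inhibition scored as decreased luciferase luminescence.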
Shiga inhibitor: inhibitors of Shiga toxin in Vero cells; Vero cells, Shiga toxin protein synthesis inhibition reporter; actives 9.2% (n = 290,000); inhibition, % at 38.7 µM; in the data active = inhibition mostly above about 28%, no sharp cut-off; inactive = mostly below about 43%
NS1 inh: influenza NS1 inhibition; actives 0.4% (n = 270,000); AID 2326; Potency, µM (highest dose often 46.1 µM); calls by dose curve; note: actives are rising curves; nearly all actives have a fitted effect of over 50% in size
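S. cerevisiae expressing influenza A NS1, grown in glucose, washed, then diluted 1:100 into pH 6.0 -URA galactose medium with 23 nl compound. Growth recovery read as OD600; NS1-free strain serves as control.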
Numbers stand for hits; – = inactive; ? = inconclusive; · = no result shown; [ ] = another dose, or the depositor's remark. A selection: hits, their analogues and other compounds. The true share with any hit is near 21%. Unless noted, calls come from the whole dose curve; as a rule, active = well fitted curve in the direction sought with a large enough effect; inconclusive = small, poorly fitted or top-dose-only effect, or another doubt; inactive = no such curve, though single readings can be large; an effect the other way counts as inactive or inconclusive.

SMILES	Cycloheximide cs	Giardia FBPA inh	Pf growth 48h	Pf growth 96h	Shiga inhibitor	NS1 inh
Nc1ccc(Oc2cccc(Oc3ccc(N)cc3)c2)cc1	–	–	–	–	–	·
NC(=O)c1ccccc1Nc1nc2nc3ccccc3c(=O)n2cc1Br	15.3	–	–	–	38.0	–
CC(=O)NCCc1c(C)n(Cc2ccccc2)c2ccccc12	–	–	–	–	–	–
O=C(Nc1ccc2c(c1)OCO2)c1ccccn1	·	·	–	–	·	·
O=[N+]([O-])c1cc([N+](=O)[O-])c(Oc2ccc(Br)cc2Br)cc1NN1CCCCC1	–	–	–	12µM	–	–
CCN(CC)c1ccc(CNc2ccc3c(c2)ncn3C(C)(C)C)cc1	–	–	–	–	–	–
CC(=O)c1cccc(NC2=NCC(C)S2)c1 (centres undefined)	–	–	·	13.1µM	–	–
O=C(NCC(c1cccnc1)N1CCN(c2ccccc2)CC1)OCc1ccccc1 (centres undefined)	–	–	7.4µM	–	–	–
OCC1(CC2CCCCO2)CCN(C/C=C/c2ccccc2)CC1 (centres undefined)	–	–	5.2µM	–	–	–
Cc1nc2ccc(-c3nc4cc(N)ccc4o3)cc2[nH]1	21	–	?	?	27	–
CSCC[C@@H](C(=O)Nc1ccc2c(c1)OCCO2)N1Cc2ccccc2C1=O	27.3	–	·	?	–	–
CC(C)Cn1c(=O)c2c(nc3n2CCCN3Cc2ccccc2)n(C)c1=O	–	–	10.4µM	11.7µM	–	–
NCc1nc(-c2ccc(Cl)cc2)no1	–	–	–	–	–	–
CCn1c(=O)c2c(nc3n2CCCN3CCc2ccc(OC)c(OC)c2)n(C)c1=O	–	–	?	?	–	–
CCN(CC)S(=O)(=O)c1ccc(C)c(NC(=O)COC(=O)CN2C(=O)NC(C)(C)C2=O)c1	·	·	–	–	·	·
Cc1sc2ncn(CC(=O)N3CCCCC3)c(=O)c2c1C	–	–	–	?	–	–
CC(C)C(=O)OCC(=O)NCc1ccccc1Cl	29.2	–	–	–	–	·
O=C(OCc1nnn(Cc2ccccc2)c1-c1c(COC(=O)c2ccccc2)nnn1Cc1ccccc1)c1ccccc1	–	–	3.29µM	1.85µM	–	–
Cc1ccc(CNC(=O)CC(C)S(=O)(=O)c2ccc3c(c2)NC(=O)CS3)o1 (centres undefined)	–	–	–	?	–	–
Cc1ccc(F)c(NC(=O)c2c(-c3ccccc3)noc2C)c1	–	·	–	–	–	–
O=C(/C=C/c1ccc2c(c1)OCO2)c1ccccc1	·	–	·	·	·	·
Nc1cc(-c2cccc(Br)c2)nn1Cc1ccccc1	–	–	–	–	–	?
CCc1cccc(Nc2cc(C)nc3ncnn23)c1	–	–	?	?	–	–
Cc1cccc(N2CCN(CC(=O)N(C3CCCC3)C3CCS(=O)(=O)C3)CC2)c1C (centres undefined)	·	·	10µM	?	·	·
O=C(/C=C/c1ccc(Cl)cc1)N1CCN(c2ncccn2)CC1	–	–	·	–	–	–
SMILES	Cycloheximide cs	Giardia FBPA inh	Pf growth 48h	Pf growth 96h	Shiga inhibitor	NS1 inh
C=CCn1c(/N=C/c2ccc(OC)cc2)nc2ccccc21	–	–	–	–	–	–
O=C(Nc1ccc(OC(F)(F)F)cc1)C1=NCCN1	40.4	–	–	–	38.3	–
COc1ccc(CCN2CCCn3c2nc2c3c(=O)n(Cc3ccccc3F)c(=O)n2C)cc1OC	–	–	2.33µM	2.94µM	–	–
COc1ccc(/C=C2\CCCc3c2nc2ccccc2c3C(=O)O)cc1OC	–	7.9µM	–	–	–	–
Cc1ccc(NC(=O)/C(=C/C=C/c2ccccc2)NC(=O)c2ccccc2)cc1	–	–	?	–	–	–
COc1ccc(-n2nnc3c(SCC(=O)Nc4ccc5c(c4)OCCO5)ncnc32)cc1	–	–	–	·	–	–
O=C(C1CC1)N1CCCC(c2ccc(Cl)cc2)=N1	–	–	–	–	–	·
CCOC(=O)/C(C#N)=C/c1cn(CCOc2ccccc2)c2ccccc12	–	–	–	9.28µM	–	–
Cc1cnc(C(=O)Nc2ccc(-n3cnnn3)cc2)cn1	–	–	–	?	–	–
CC(C)c1cc(C(=O)Nc2ccc3c(c2)OCO3)no1	30	–	–	?	55	–
Cc1ccc(C(=O)Cn2nnc(-c3cccs3)n2)cc1	32	–	–	–	79	–
COC(=O)C1=C(c2ccc(C(C)=O)cc2)C[C@@H]2CC[C@H]1N2C(=O)N1CCC(O)(c2ccc(Cl)cc2)CC1	·	·	10.4µM	?	·	·
CCc1ccc(CNC(=O)CCC(=O)n2ncc3cc(C)ccc32)cc1	–	–	–	–	–	–
COC(=O)c1ccc(OS(=O)(=O)N(C)C)cc1	53.6	–	–	–	98.7	·
CCCn1c(NC(=O)c2ccccc2)nc2ccccc21	–	?	?	–	–	–
O=C(NCC1CCCO1)c1cccc(Oc2c(Cl)cccc2[N+](=O)[O-])c1 (centres undefined)	–	–	?	–	–	–
CCN1CCN(c2ccc([N+](=O)[O-])c(Sc3nc4ccccc4[nH]3)c2)CC1	–	–	?	2.62µM	–	–
COc1ccc(S(=O)(=O)N(C)CC(=O)NCc2ccco2)cc1OC	–	–	–	–	–	–
COc1cc(NC(=O)c2noc3c2CCCC3)c(OC)cc1Cl	–	–	–	–	–	–
CCn1nc(-c2cccs2)nc2c(=O)n(C)c(=O)nc1-2	26	?	–	·	26	–
Cc1cnc(C(=O)Nc2ccc(N3CCOCC3)cc2)cn1	22.2	–	–	–	66.4	?
O=C(Nc1ccccc1)C1=C(c2ccccc2)S(=O)(=O)CCS1(=O)=O	22.6	–	11.7µM	?	44.8	–
N#Cc1cc2c(nc1SCc1ccccc1)CCC2	–	–	–	–	–	–
Cc1ccc(-c2cc(C(=O)Nc3c(C)n(C)n(-c4ccccc4)c3=O)[nH]n2)c(O)c1	–	–	–	–	–	–
COc1ccc(C(=O)C2CCCN(Cc3ccccn3)C2)c(OC)c1 (centres undefined)	–	–	?	–	–	–
SMILES	Cycloheximide cs	Giardia FBPA inh	Pf growth 48h	Pf growth 96h	Shiga inhibitor	NS1 inh
COc1ccc(Cc2noc(-c3ccc(C)cc3)n2)cc1	28.7	–	–	–	72.4	?
Nc1ccccc1C(=O)/C=C\c1ccc2c(c1)OCO2	·	–[12.9 µM]	·	·	·	·
COc1cccc(-c2noc(-c3ccc(Br)o3)n2)c1	32.3	–	–	–	109.0	–
CCC(C)N(C(=O)CSc1nc2ccc(OC)cc2[nH]1)C1CCS(=O)(=O)C1 (centres undefined)	·	·	–	–	·	·
Cc1ccc(C)c(OCCn2cc(/C=C(\C#N)C(=O)NCC3CCCO3)c3ccccc32)c1 (centres undefined)	–	–	2.62µM	1.65µM	–	?
COCCNC(=O)Cn1cc(/C=C(\C#N)C(=O)NC2CCCC2)c2ccccc21	–	–	–	10.4µM	·	–
Cc1ccc(N(C)S(=O)(=O)c2cccc(C(=O)NCC(c3ccco3)N3CCCC3)c2)cc1 (centres undefined)	·	·	9.3µM	3.3µM	·	·
CCNC(=S)Nc1sc2c(c1C#N)CCC(C)C2 (centres undefined)	–	–	?	5.9µM	–	–
Cc1ccc(SCc2nn(C)c(Cl)c2C=O)cc1	42.4	–	–	–	57.4	·
CCOC(=O)c1sc(-c2ccc(Br)cc2)cc1N	54	–	–	–	114	–
